The source of these data is ChEMBL document CHEMBL2218924, “A broad activity screen in support of a chemogenomic map for kinase signalling research and drug discovery” (Biochem J, 2013).

The target in assay [1] is T1, Ephrin type-A receptor 3 (Homo sapiens) (UniProt P29320).
T1 sequence (whole entry): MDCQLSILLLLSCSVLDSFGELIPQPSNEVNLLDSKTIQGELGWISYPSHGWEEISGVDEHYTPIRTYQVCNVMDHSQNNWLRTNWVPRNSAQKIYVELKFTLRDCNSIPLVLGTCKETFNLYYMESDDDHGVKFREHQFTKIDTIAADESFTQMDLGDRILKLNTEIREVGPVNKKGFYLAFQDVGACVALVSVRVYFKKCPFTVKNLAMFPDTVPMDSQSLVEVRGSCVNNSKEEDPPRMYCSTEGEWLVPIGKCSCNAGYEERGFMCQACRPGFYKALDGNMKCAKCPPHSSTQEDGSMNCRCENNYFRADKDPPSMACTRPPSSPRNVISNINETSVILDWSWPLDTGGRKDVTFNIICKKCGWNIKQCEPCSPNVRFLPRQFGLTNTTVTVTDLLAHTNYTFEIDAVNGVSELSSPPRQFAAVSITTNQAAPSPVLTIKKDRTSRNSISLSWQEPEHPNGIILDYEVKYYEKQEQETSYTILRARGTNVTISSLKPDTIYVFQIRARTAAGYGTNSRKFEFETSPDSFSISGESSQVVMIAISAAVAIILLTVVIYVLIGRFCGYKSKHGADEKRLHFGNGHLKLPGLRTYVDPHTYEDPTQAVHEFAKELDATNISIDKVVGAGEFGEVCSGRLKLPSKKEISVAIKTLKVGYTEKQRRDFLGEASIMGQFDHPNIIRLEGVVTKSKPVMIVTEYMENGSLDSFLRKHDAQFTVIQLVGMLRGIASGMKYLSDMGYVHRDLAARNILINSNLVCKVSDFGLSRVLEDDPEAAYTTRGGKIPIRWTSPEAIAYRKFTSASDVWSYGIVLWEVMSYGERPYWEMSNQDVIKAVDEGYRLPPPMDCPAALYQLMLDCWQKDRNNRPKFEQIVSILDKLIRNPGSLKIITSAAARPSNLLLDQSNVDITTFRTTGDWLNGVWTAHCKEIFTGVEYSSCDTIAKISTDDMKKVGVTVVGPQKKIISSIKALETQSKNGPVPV
The note with it: at 10 µM.

Assay [2] has as its target Ephrin type-A receptor 4 (Homo sapiens) (UniProt P54764). The conditions noted are these: at 1 µM.
Assay [3] shares this target. The conditions noted are these: at 10 µM.
For assay [4], the target named is Ephrin type-A receptor 5 (Homo sapiens) (UniProt P54756). The note with it: at 1 µM.
Sequence of Ephrin type-A receptor 5 (Homo sapiens) (P54756 whole entry): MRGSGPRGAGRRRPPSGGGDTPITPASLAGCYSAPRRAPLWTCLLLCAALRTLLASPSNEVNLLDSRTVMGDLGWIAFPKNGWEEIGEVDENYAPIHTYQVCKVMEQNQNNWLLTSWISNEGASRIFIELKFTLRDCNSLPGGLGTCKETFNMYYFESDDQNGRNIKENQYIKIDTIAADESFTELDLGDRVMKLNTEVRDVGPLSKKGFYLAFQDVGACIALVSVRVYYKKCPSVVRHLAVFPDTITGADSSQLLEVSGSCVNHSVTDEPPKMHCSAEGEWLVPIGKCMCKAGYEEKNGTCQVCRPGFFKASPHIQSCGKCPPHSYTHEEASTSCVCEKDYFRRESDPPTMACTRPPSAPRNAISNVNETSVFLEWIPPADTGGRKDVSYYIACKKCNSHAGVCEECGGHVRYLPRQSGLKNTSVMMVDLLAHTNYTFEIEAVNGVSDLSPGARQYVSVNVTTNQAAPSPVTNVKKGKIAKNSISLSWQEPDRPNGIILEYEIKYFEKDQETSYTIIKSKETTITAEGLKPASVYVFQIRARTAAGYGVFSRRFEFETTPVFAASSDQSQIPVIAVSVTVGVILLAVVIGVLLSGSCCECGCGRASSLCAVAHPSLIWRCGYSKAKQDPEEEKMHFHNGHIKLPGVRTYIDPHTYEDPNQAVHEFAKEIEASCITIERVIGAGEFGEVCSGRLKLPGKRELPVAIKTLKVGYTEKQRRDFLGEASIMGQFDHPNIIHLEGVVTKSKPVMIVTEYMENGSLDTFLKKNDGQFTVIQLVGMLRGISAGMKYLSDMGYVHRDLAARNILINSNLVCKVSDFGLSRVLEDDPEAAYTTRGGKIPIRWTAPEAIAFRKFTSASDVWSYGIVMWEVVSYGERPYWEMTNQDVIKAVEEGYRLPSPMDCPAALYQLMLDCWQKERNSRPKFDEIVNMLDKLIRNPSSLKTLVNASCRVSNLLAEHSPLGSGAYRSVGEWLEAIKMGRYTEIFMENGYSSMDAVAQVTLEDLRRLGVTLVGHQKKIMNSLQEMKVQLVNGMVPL
Assay [5] shares this target. The conditions noted are these: at 10 µM.
The target of assay [6] is Ephrin type-A receptor 7 (Homo sapiens) (UniProt Q15375). The conditions noted are these: at 1 µM.
Sequence of Ephrin type-A receptor 7 (Homo sapiens) (Q15375 28-998 limits assumed): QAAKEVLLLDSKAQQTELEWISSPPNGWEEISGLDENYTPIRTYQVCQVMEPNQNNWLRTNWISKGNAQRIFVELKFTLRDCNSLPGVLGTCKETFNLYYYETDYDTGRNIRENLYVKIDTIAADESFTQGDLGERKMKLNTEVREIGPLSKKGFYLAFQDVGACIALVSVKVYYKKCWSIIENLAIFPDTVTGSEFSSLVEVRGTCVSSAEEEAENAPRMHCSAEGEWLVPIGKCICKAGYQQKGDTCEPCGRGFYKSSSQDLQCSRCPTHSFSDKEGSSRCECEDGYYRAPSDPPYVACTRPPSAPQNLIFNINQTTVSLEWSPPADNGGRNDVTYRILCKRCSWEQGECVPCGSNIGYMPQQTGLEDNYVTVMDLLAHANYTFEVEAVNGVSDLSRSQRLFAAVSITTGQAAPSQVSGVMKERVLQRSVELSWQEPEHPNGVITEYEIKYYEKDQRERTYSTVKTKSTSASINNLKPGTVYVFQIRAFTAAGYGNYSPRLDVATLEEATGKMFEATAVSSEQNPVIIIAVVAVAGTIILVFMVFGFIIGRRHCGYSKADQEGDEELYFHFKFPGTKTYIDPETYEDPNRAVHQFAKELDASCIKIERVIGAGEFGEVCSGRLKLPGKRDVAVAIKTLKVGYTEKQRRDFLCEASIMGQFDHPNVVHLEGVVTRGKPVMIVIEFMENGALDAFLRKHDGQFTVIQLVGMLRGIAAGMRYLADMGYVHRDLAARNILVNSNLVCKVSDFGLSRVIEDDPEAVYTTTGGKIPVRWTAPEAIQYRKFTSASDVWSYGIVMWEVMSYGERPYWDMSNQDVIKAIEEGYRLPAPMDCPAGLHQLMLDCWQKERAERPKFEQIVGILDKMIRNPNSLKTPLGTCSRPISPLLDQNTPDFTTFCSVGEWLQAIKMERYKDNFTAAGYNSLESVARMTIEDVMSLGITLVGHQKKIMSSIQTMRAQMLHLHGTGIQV
For assay [7] the target is unchanged. The note with it: at 10 µM.
Assay [8] addresses T2, Ephrin type-A receptor 8 (Homo sapiens) (UniProt P29322).
T2 sequence (whole entry): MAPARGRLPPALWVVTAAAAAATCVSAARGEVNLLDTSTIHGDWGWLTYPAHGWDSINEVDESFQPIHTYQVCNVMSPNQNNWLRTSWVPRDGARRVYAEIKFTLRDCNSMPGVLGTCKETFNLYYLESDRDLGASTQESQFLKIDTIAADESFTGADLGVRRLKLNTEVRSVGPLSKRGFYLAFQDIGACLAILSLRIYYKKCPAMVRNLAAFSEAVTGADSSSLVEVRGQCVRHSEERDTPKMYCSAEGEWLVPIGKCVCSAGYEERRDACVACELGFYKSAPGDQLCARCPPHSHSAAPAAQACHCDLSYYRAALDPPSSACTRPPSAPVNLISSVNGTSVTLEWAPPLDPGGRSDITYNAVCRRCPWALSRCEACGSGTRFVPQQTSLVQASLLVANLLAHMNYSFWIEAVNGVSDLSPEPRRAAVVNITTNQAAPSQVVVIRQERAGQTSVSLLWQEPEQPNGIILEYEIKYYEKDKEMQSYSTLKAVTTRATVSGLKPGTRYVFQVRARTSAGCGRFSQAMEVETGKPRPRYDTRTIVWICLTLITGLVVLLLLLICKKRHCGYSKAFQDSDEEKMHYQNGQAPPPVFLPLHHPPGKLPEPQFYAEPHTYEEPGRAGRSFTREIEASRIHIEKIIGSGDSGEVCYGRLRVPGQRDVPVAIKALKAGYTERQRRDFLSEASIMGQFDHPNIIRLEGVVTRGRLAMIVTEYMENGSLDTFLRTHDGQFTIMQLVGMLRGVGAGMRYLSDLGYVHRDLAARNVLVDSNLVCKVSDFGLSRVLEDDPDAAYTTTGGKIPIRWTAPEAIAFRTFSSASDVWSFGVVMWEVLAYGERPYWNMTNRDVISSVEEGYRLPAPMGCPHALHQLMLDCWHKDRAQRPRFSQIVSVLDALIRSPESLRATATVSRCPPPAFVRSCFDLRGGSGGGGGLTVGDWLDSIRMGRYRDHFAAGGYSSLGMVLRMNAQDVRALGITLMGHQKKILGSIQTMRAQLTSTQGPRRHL
The note with it: at 1 µM.

In assay [9] the target is T2, Ephrin type-A receptor 8 (Homo sapiens). The note with it: at 10 µM.
Assay [10] has as its target T3, Ephrin type-B receptor 1 (Homo sapiens) (UniProt P54762).
T3 sequence (whole entry): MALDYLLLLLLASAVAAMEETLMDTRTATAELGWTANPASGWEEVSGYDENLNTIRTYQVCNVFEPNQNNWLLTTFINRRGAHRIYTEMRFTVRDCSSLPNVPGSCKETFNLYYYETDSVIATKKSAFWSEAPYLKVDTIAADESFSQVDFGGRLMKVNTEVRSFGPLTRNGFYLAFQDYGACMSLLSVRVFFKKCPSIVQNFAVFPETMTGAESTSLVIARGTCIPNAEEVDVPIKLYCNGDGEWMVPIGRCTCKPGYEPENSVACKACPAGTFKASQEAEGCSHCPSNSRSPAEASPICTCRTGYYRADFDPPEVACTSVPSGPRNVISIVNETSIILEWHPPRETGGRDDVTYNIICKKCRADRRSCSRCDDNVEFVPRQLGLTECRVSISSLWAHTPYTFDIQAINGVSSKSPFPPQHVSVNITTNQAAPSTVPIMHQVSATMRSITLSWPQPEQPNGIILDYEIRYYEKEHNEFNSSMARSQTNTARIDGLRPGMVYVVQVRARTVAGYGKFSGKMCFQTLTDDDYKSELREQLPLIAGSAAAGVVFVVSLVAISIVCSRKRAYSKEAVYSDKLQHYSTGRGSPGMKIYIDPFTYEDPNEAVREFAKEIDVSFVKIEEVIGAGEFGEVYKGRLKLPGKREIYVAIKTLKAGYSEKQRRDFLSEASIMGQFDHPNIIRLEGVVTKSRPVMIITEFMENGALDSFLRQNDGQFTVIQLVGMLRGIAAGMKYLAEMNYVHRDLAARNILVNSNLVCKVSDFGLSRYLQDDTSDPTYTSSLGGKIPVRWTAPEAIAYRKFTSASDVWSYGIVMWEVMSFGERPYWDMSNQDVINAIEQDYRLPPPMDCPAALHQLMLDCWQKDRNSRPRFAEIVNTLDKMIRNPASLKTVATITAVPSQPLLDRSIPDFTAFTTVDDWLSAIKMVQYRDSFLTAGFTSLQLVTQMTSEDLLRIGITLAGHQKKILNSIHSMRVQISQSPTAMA
The conditions noted are these: at 1 µM.

Sequence of Ephrin type-A receptor 4 (Homo sapiens) (P54764 whole entry): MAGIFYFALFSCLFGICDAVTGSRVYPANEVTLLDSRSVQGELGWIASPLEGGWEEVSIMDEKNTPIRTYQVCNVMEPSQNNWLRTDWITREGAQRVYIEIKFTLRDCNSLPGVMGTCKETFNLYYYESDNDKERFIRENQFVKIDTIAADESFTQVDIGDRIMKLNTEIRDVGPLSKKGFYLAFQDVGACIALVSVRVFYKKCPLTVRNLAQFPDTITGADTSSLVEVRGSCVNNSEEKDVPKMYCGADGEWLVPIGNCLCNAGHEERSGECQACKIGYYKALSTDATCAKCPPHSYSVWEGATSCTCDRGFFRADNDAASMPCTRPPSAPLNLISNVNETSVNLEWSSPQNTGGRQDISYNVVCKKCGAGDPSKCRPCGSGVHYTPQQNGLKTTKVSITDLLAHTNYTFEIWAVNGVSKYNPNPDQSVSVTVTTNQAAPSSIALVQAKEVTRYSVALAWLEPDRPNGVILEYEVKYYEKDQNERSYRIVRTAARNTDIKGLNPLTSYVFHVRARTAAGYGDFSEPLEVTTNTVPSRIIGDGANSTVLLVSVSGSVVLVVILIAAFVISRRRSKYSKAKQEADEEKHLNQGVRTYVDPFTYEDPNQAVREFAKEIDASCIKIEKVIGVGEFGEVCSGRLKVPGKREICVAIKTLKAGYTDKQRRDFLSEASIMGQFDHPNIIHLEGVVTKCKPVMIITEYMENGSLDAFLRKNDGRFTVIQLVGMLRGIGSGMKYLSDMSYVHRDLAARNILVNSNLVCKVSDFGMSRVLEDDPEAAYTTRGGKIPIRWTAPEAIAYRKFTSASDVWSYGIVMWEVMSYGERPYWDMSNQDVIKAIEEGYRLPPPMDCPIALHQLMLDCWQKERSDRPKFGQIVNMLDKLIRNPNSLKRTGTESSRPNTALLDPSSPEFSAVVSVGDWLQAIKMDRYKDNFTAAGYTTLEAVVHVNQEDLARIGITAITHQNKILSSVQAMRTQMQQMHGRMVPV

Broadly, the residual activity is the signal under treatment as a percentage of the control signal. For the compound `O=C1c2ccccc2-[n+]2ccc3c([nH]c4ccccc43)c21`, the residual activity came out at 81% in assay [1]; 103% in [2]; 104% in assay [3]; 116% in [4]; 102% in [5]; 85% in assay [6]. In addition, the residual activity in [7] is 79%; in assay [8], 89%; in assay [9], 85%; in [10], 85%.
